For 22 compounds, outcome results are on record in PubChem BioAssay AID651818 (Broad Institute, 2012).

Molecules are shown by their SMILES. Results with a measured potency or affinity are listed apart. Inconclusive results are not listed. Calls of active or inactive are those of the source. Rule as the data show it: inconclusive = activity change below about -55%; inactive = above that.

The assay is described as follows: intracellular Trypanosoma cruzi inhibitors in host cells – cell-based, plate reader, cherry-pick samples, set 3, dose response (AID 651818). The settings on record: series mostly up to 10 µM.
On to `Cc1noc(C)c1NC(=O)Nc1cccc2c1O[C@@H](CN(C)Cc1ccc(-c3ccccc3)cc1)[C@@H](C)CN([C@@H](C)CO)C2=O`, for which the compound was classed as inactive. The result for `C[C@@H]1CN([C@@H](C)CO)C(=O)c2cccc(NS(=O)(=O)c3cn(C)cn3)c2O[C@H]1CN(C)C(=O)Nc1ccc2c(c1)OCO2` reads “inactive”. The result for `Cc1noc(C)c1S(=O)(=O)Nc1cccc2c1O[C@@H](CN(C)CC1CC1)[C@@H](C)CN([C@H](C)CO)C2=O` reads “inactive”. The result for `C[C@@H]1CN([C@H](C)CO)C(=O)c2cccc(NS(=O)(=O)c3cn(C)cn3)c2O[C@@H]1CN(C)CC1CCCCC1` reads “inactive”. For `C[C@@H]1CN([C@@H](C)CO)C(=O)c2cccc(NS(C)(=O)=O)c2O[C@H]1CN(C)C(=O)NC1CCCCC1`, the result was inactive. The value for `C[C@H](CO)N1C[C@H](C)[C@@H](CN(C)Cc2ccccc2)Oc2c(NS(C)(=O)=O)cccc2C1=O` was “inactive”; that for `Cc1noc(C)c1NC(=O)Nc1cccc2c1O[C@@H](CN(C)C(=O)NC1CCCCC1)[C@@H](C)CN([C@@H](C)CO)C2=O` was “inactive”.

As to `COc1ccc(NC(=O)N(C)C[C@H]2Oc3c(NC(=O)C4CCOCC4)cccc3C(=O)N([C@H](C)CO)C[C@@H]2C)cc1`, the call was inactive.

Regarding `C[C@@H]1CN([C@H](C)CO)C(=O)c2cccc(NS(=O)(=O)c3cn(C)cn3)c2O[C@@H]1CN(C)Cc1ccncc1`, the compound was classed as inactive.

Turning to `C[C@H](CO)N1C[C@H](C)[C@@H](CN(C)Cc2ccc3c(c2)OCO3)Oc2c(NS(=O)(=O)c3ccc(Cl)cc3)cccc2C1=O`, the result was inactive. The value for `C[C@H]1CN([C@@H](C)CO)C(=O)c2cccc(NC(=O)c3ccncc3)c2O[C@@H]1CN(C)S(=O)(=O)c1ccccc1` was “inactive”; that for `C[C@@H]1CN([C@@H](C)CO)C(=O)c2cccc(N(C)C)c2O[C@H]1CN(C)Cc1ccc2c(c1)OCO2` was “inactive”.

Turning to `C[C@H](CO)N1C[C@H](C)[C@H](CN(C)S(C)(=O)=O)Oc2c(NS(=O)(=O)c3ccc(F)cc3)cccc2C1=O`, the call was inactive.

Take `CC(C)NC(=O)Nc1cccc2c1O[C@H](CN(C)Cc1ccc3c(c1)OCO3)[C@@H](C)CN([C@H](C)CO)C2=O`: the result was inactive.

With `Cc1ccc(S(=O)(=O)Nc2cccc3c2O[C@H](CN(C)CC2CCCCC2)[C@@H](C)CN([C@H](C)CO)C3=O)cc1`, the outcome was inactive. The result for `C[C@H]1CN([C@@H](C)CO)C(=O)c2cccc(NS(=O)(=O)c3cccs3)c2O[C@@H]1CN(C)C(=O)NC1CCCCC1` reads “inactive”; that for `C[C@@H]1CN([C@@H](C)CO)C(=O)c2cccc(NC(=O)c3cnccn3)c2O[C@H]1CN(C)CC1CC1`, “inactive”.

For `C[C@@H]1CN([C@@H](C)CO)C(=O)c2cccc(NS(=O)(=O)c3ccccc3)c2O[C@@H]1CN(C)CC1CC1`, the result was inactive. `C[C@H](CO)N1C[C@H](C)[C@@H](CN(C)C(=O)Nc2ccc(C(F)(F)F)cc2)Oc2c(NS(=O)(=O)c3ccc(Cl)cc3)cccc2C1=O`: the compound was called inactive. For the compound `C[C@@H]1CCCCO[C@@H](CN(C)Cc2ccc(C(F)(F)F)cc2)[C@@H](C)CN([C@H](C)CO)C(=O)c2cc(NC(=O)Nc3ccc4c(c3)OCO4)ccc2O1`, the compound was classed as inactive. The value for `C[C@H](CO)N1C[C@H](C)[C@@H](CN(C)C(=O)Nc2ccc3c(c2)OCO3)Oc2c(NC(=O)C3CCOCC3)cccc2C1=O` was “inactive”; that for `CC(C)NC(=O)N(C)C[C@@H]1Oc2c(NS(=O)(=O)c3ccc(F)cc3)cccc2C(=O)N([C@H](C)CO)C[C@@H]1C` was “inactive”.
